HCMV antiviral = human cytomegalovirus inhibition; activity change, negative = inhibition, % at 57.5 µM; 4.5% of 410,000 active; AID 1259415; HFF cells, HCMV-luciferase reporter, 72 h; hits give low values; in the data active = activity change below about -60%; inconclusive = no clear call, values can overlap the other calls; inactive = above about -39%
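Compounds were evaluated in HFFs infected with an HCMV luciferase reporter virus (MOI 1 PFU/cell). Luciferase in lysates collected 72 h post infection served as the replication measure.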
FBPA Giardia inh = blocks Giardia fructose-bisphosphate aldolase activity; AID 2451; A8B2U2; purified Giardia FBPA; 0.71% of 290,000 active; Potency, µM (doses to about 59.6 µM), most hits filed as inhibitors; also: nearly all actives have a fitted effect of over 55% in size
Target sequence (A8B2U2 whole entry, looked up): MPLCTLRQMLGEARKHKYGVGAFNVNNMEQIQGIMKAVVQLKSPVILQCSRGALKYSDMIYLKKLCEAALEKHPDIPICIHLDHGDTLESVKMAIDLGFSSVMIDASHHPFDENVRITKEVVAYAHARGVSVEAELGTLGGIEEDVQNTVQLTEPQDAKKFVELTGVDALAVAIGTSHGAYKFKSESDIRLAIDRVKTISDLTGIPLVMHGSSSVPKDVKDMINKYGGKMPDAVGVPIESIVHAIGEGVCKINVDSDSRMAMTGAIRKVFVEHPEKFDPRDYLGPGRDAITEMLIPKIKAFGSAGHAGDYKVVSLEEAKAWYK
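40 nM FBPA preincubated 10 min at RT with compound (up to 57.5 uM final), then substrate plus GAPDH/TPI/NAD/arsenate coupling and diaphorase/resazurin added. Fluorescence read after 20 min at RT, 525/598 nm.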
FMDV inh = blocks foot and mouth disease virus; Potency, µM (top dose mostly 57.9 µM), most hits filed as inhibitors; FMDV antiviral cell-based qHTS; 1.2% of 410,000 active; calls by dose curve; tested in HEK293T cells; also: read-out not given here; nearly all actives have a fitted effect of over 45% in size
Vaccinia Venus = inhibitors of vaccinia virus (Venus reporter); Vaccinia virus Venus reporter expression, fluorescence; Potency, µM (series often up to 36.5 µM), most hits filed as inhibitors; 0.46% of 330,000 active; calls by dose curve; tested in A549 cells; also: nearly all actives have a fitted effect of over 30% in size
HCV inhibitor = HCV inhibition | AID 651820 | 3.4% of 340,000 active | Potency, µM (top dose mostly 41.8 µM), usual class: inhibitors | Huh7.5.1 HCVcc-Cre infection, luciferase reporter, 44 h
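Compounds are dispensed onto cells plated 4 h earlier at 1,000 per well, with HCVcc-Cre virus (about 0.5 moi) added next. Following 44 h of culture, luminescent signal is measured for 15 sec after 15 min with substrate at room temperature.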
VACV mCherry inh = vaccinia inhibition (mCherry reporter); Vaccinia virus mCherry reporter infection, fluorescence; Potency, µM (highest dose often 36.5 µM), usual class: inhibitors; 0.63% of 310,000 active; calls by dose curve; tested in A549 cells; also: nearly all actives have a fitted effect of over 35% in size
A number is an active result; . = inactive; ? = inconclusive; / = no result given; ! = a repeat was not active. A selection: hits, their analogues and other compounds. The true share with any hit is near 7.5%. Unless noted, calls follow the shape of the dose curve; as a rule, active = well fitted curve in the direction sought with a large enough effect; inconclusive = small, poorly fitted or top-dose-only effect, or another doubt; inactive = no such curve, though single readings can be large; an effect the other way counts as inactive or inconclusive.

SMILES	HCMV antiviral	FBPA Giardia inh	FMDV inh	Vaccinia Venus	HCV inhibitor	VACV mCherry inh
COc1ccc(C2=Nn3c([n+](C)c4ccccc43)SC2)cc1	-81.4	.	?	?	2.24µM	.
CCCCC(=O)Nc1nc2ccc3nc(C)sc3c2s1	.	.	.	.	7.9µM	.
C=CCN(c1ccccc1OC)S(=O)(=O)c1ccc(Cl)c(C(=O)Nc2ccc(N3CCOCC3)cc2)c1	.	.	.	.	?	.
CC(=NNC(=O)c1ccncc1)c1ccc2ccccc2c1O	-76.7	/	.	.	?	?
Cc1ccc(OCCNC(=O)c2cc(C3CC3)nc3c2cnn3C(C)C)cc1	.	/	.	/	12.6µM	/
O=C(NC(=S)NC1CCS(=O)(=O)C1)c1ccccc1 (stereo not given)	.	/	.	/	.	/
CCCCNC(=O)c1c(-c2ccccc2)c(-c2ccccc2)nn(C)c1=O	.	/	.	.	/	.
CCCCOCc1cc(CN2CCN(c3cccc(Cl)c3)CC2)c(O)c2ncccc12	-100.1	/	.	.	/	?
CC(C)(C)c1cc(/C=N/NC(=O)C[n+]2ccccc2)cc(C(C)(C)C)c1O	.	.	.	/	?	/
C/C=C(\C)C(=O)OC1c2c(ccc3ccc(=O)oc23)OC(C)(C)C1OC(C)=O (stereo not given)	.	.	.	.	.	.
Cn1c(SCC2CCCO2)nnc1C1CCN(Cc2ccco2)CC1 (stereo not given)	/	/	.	.	/	.
COc1ccc(CN2C(=O)C(NC(=O)c3ccc(C)cc3)(C(F)(F)F)N=C2c2ccccc2)cc1 (stereo not given)	.	/	.	.	/	.
CCn1c(=O)c(=O)n(CC)c2cc(S(=O)(=O)Nc3cc(C)ccc3C)ccc21	.	.	.	/	.	/
O=C(CSc1cn[nH]n1)Nc1nc2ccccc2s1	.	.	.	.	.	.
COc1ccc(C(=O)NNc2ccccc2)cc1	.	.	.	.	.	.
CCOC(=O)C1CCCN(C(=O)c2ccc(Cn3c(=S)[nH]c4cc(C(=O)OC)ccc4c3=O)cc2)C1 (stereo not given)	.	.	.	.	?	.
CSc1nc(O)c(C(c2ccc(O)cc2)c2c(O)nc(SC)[nH]c2=O)c(=O)[nH]1	-68.7	.	.	/	.	/
Cc1noc(C)c1NC(=O)Nc1ccc2c(c1)C(=O)N([C@H](C)CO)C[C@H](C)[C@@H](CN(C)S(=O)(=O)c1c(C)noc1C)O2	.	/	.	.	?	.
O=C(Nc1ccc(F)cc1)c1cc(S(=O)(=O)N2CCCCC2)ccc1F	.	.	?	/	?	/
O=C(CC12CC3CC(CC(C3)C1)C2)Nc1c(F)cccc1F	/	.	.	.	.	.
Cc1cc(N/N=C/c2ccccc2[N+](=O)[O-])nc(-n2nc(C)cc2C)n1	-99	.	?	?	2.5µM	10µM
CC(C)CNC(=O)c1ccccc1NC(=O)/C=C/c1cccc([N+](=O)[O-])c1	.	.	.	.	.	.
Cc1ccccc1CN1CCN(CC(=O)NCCCN2CCN(c3ccc(F)cc3)CC2)C1=O	.	.	.	.	10µM	/
CCOC(=O)N1CCN(Cc2ccc3c(c2)CN(C(=O)c2ccc(C#CC(C)(C)O)o2)CCO3)CC1	/	/	?	.	/	.
Cc1ccc(S(=O)(=O)N(C)C)cc1NC(=O)C(C)N(C)CCOc1ccc(Cl)cc1 (stereo not given)	-78	.	?	.	10µM	.
SMILES	HCMV antiviral	FBPA Giardia inh	FMDV inh	Vaccinia Venus	HCV inhibitor	VACV mCherry inh
Nc1cc[n+](CC(=O)Nc2ccccc2)cc1	.	.	.	.	?	.
COc1ccc(C)cc1NC(=O)CCCN1C(=O)C(c2ccccc2)Oc2cccnc21 (stereo not given)	.	/	.	/	?	/
CCOc1ccc(OCc2cccc(C(=O)O)c2)cc1	.	.	0.891µM	.	.	.
NC(=S)N/N=C/c1cccc(O)c1O	-100	?	.	.	?	8.9µM
CCc1ccc(-c2nc(CSCC(=O)N3CCN(c4ccccn4)CC3)c(C)o2)cc1	.	.	20µM	/	16µM	/
C/C(CC(C)(C)C1CCCCC1)=N\NC(N)=S	-87.8	.	/	17.8µM	2.82µM	11.2µM
Cc1ccccc1/C=C/C(=O)N1CCOCC1	.	.	.	.	.	.
Cc1cc(C)cc(OCC(=O)NCC2CCCO2)c1 (stereo not given)	-65	.	/	.	.	.
O=C1NC(=S)NC(=O)C1=Cc1cccn1-c1ccc(O)cc1	-99.4	.	20µM	/	?	/
Cc1ccc(C)c(CC(=O)N2CCCC(c3cc(C(=O)NCc4cccnc4)no3)C2)c1 (stereo not given)	.	/	?	.	/	.
CC(=O)/C(C#N)=C1\NC(=O)C(Cc2cc(Cl)ccc2Cl)S1 (stereo not given)	-89	.	.	/	.	/
C=C1C(=O)C=C[C@]2(C)C[C@@H]3OC(=O)[C@](C)(O)[C@H]3C[C@@H]12	-98.0	.	28.2µM	?	?	?
COc1ccc(NS(=O)(=O)c2cccc(C(=O)NC3CCN(Cc4ccccc4)CC3)c2)cc1	-65.4	/	.	.	?	.
CCOc1ccc(Nc2cc(C)c3ccccc3n2)cc1	.	.	.	/	.	/
CCN(CC)C(=O)c1cccc(NC(=O)c2cc(C3CC3)nc3c2cnn3C(C)C)c1	.	/	.	/	7.08µM	/
CC(C)C(=O)Nc1cccc(S(=O)(=O)NC2=NCCC2)c1	.	/	.	.	/	.
COc1ccccc1-c1sc2cc3c(cc2c1C#Cc1cncn1C)OCO3	.	/	?	?	0.89µM	?
CC(C)NC(=O)[C@@H]1C[C@@H](Sc2ccccn2)CN1C1CCN(C)CC1	/	/	.	.	/	.
NC(=O)c1sc2nc3c(c(-c4cccs4)c2c1N)CCCCC3	-86.2	.	?	.	.	.
CC1(C)Cc2ccccc2-c2nnc(SCC(=O)N3CCN(c4ccccc4)CC3)n21	-92.4	.	?	/	?	/
Cc1ccc(NC(=O)CCCc2c[nH]c3ccccc23)nc1	-98	.	.	/	.	/
CCOc1ccc2nc3cc(N)ccc3c(N)c2c1	/	?	.	.	/	.
CCN(CC)CCOC(=O)c1ccc(NC(=O)C(C)NC(=O)C23CC4CC(CC(C4)C2)C3)cc1 (stereo not given)	-64	.	.	.	.	.
N#Cc1ccc(C(=O)NNC(=O)c2ccncc2)cc1	.	.	.	/	.	/
CCCCN1C(=O)C(CC(=O)NCC2CCCCC2)CC(C(=O)N(CC)CC)=C1C (stereo not given)	.	/	.	.	/	.
SMILES	HCMV antiviral	FBPA Giardia inh	FMDV inh	Vaccinia Venus	HCV inhibitor	VACV mCherry inh
C=C1C(=O)O[C@@H]2C[C@@H](C)[C@@H]3C=CC(=O)[C@@]3(C)[C@@H](O)[C@H]12	-99.9	.	8.91µM!	10µM!	1.41µM	?
CC[C@H](C)[C@H](NC(=O)c1ccc(Cl)cc1)C(=O)OCC(=O)c1ccc2c(c1)NC(=O)CO2	-87	.	?	?	?	.
CCCCNC(=O)CN(Cc1ccco1)S(=O)(=O)c1ccc(C(C)=O)cc1	.	/	.	/	.	/
CCOc1cc(CNCc2ccncc2)cc(Br)c1OCc1ccc(F)cc1	-65.0	.	15.8µM	/	10µM	/
Cc1nnc(SCC(=O)Nc2sc3c(c2C(=O)c2ccccc2)CCCC3)s1	-62	.	.	.	?	.
COc1cc(-c2nc(SCC(=O)Nc3ccc(C)cc3)c(-c3ccc(F)cc3)[nH]2)cc(OC)c1OC	-61	/	.	?	/	.

High-throughput results deposited in PubChem BioAssay by National Center for Advancing Translational Sciences (NCATS).
